Assay [1] is described as follows: Nuclear factor erythroid 2-related factor 2/antioxidant responsive element (Nrf2/ARE) small molecule agonists: qHTS cell viability counter screen in human keratinocytes (AID 1919968; active means well fitted curve in the direction sought with a large enough effect in the repeat runs; an effect the other way counts as inactive or inconclusive; further: nearly all actives have a fitted effect of over 55% in size; further: potency means the concentration at half of the fitted maximal effect). In a few lines: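 CellTiter-Fluor fluorescence, read 1 h after reagent, gave viability in the same wells as the ARE-luciferase assay. KeratinoSens cells (1,500/well) had 23 h compound exposure at 37 C/5% CO2 following 5 h plating.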

A short description of assay [2]: Nuclear factor erythroid 2-related factor 2/antioxidant responsive element (Nrf2/ARE) small molecule agonists: luciferase reporter gene qHTS assay in human keratinocytes (AID 1919969). Further: nearly all actives have a fitted effect of over 35% in size. Further: potency means the concentration at half of the fitted maximal effect.
Assay [3] has as its target Gonadotropin-releasing hormone receptor (Homo sapiens) (UniProt P30968). As to the kind of experiment: Human gonadotropin-releasing hormone receptor (GnRHR) small molecule agonists, calcium flux assay in GnRHR-HEK293 cells (AID 1920063). Further: nearly all actives have a fitted effect of over 35% in size. In a few lines:
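Agonist mode: compounds at 15 concentrations, in triplicate, went onto calcium dye-loaded GnRHR-HEK293 cells. Intracellular calcium was then followed as 480/540 nm fluorescence at 1 s intervals over 3 min.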

For assay [4], the target named is KiSS-1 receptor (Homo sapiens) (UniProt Q969F8). As to the kind of experiment: Human kisspeptin (KISS1R) small molecule agonists, calcium flux assay in KISS1R-HEK293 cells (AID 1920064; active means well fitted curve in the direction sought with a large enough effect in the repeat runs; an effect the other way counts as inactive or inconclusive). The method in brief:
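Agonist mode: intracellular calcium rise tracked at 1 s intervals over 3 min (480/540 nm) immediately after compound addition to dye-loaded KISS1R-HEK293 stable cells. Each compound tested at 15 concentrations in triplicate.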

Assay [5] is described as follows: G protein-coupled receptor (GPCR) small molecule agonists, calcium flux assay: HEK293 wild type cell line counter screen (AID 1920065). The method in brief:
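Calcium flux counter screen: compound added in agonist mode at 15 concentrations in triplicate to dye-loaded parental HEK293 cells. Fluorescence (480/540) read kinetically for 3 min; ATP served as positive control.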

Assay [6] can be described thus: p53 small molecule agonists, cell-based qHTS assay with human liver microsomes (AID 1963577).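 Further: p53 response element beta-lactamase reporter cells with liver microsomes plus NADPH.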 The method in brief:
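Metabolically competent format: test substances, human liver microsomes and NADPH (both 0.5 mg/mL final) incubated with p53RE-bla cells 16 h at 37 C. Beta-lactamase reporter signal then quantified by fluorescence.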

A short description of assay [7]: p53 small molecule agonists, cell-based qHTS assay with rat liver microsomes (AID 1963578). The method in brief: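 Each plate received p53RE-bla cells, then compound, then rat liver microsomes and NADPH (both 0.5 mg/mL final). Plates were held 16 h at 37 C, and beta-lactamase activity was detected with LiveBLAzer over 2 h.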
The nature of assay [8]: p53 small molecule agonists, cell-based qHTS assay with human liver microsomes: qHTS cell viability counter screen (AID 1963579). Further: nearly all actives have a fitted effect of over 45% in size. Further: potency means the concentration at half of the fitted maximal effect. In a few lines: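 Tox21 library compounds, delivered from DMSO stocks, were tested on p53RE-bla cells together with 0.5 mg/mL human liver microsomes and 0.5 mg/mL NADPH (final) over 16 h at 37 C; CellTiter-Glo luminescence served as the cytotoxicity measure.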

The nature of assay [9]: p53 small molecule agonists, cell-based qHTS assay with rat liver microsomes: qHTS cell viability counter screen (AID 1963580). Further: nearly all actives have a fitted effect of over 45% in size. Further: potency means the concentration at half of the fitted maximal effect. The method in brief:
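Rat liver microsome (0.5 mg/mL final) and NADPH (0.5 mg/mL final) co-incubation with compounds for 16 h at 37 C on HCT-116 p53RE-bla cells; cytotoxicity taken from intracellular ATP luminescence.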

Assay [10] in a line: p53 small molecule agonists, cell-based qHTS assay: qHTS cell viability counter screen (AID 1963581). Further: nearly all actives have a fitted effect of over 45% in size. Further: potency means the concentration at half of the fitted maximal effect. The method in brief:
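Counter screen read by CellTiter-Glo luminescence (ATP content, 30 min at room temperature), run in the same wells as the beta-lactamase reporter read. HCT-116 p53RE-bla cells saw compounds for 16 h at 37 C.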

Assay [11] can be described thus: p53 small molecule agonists, cell-based qHTS assay (AID 1963582; active means well fitted activation curve with a large enough effect in the signal ratio in the repeat runs, not every such curve was filed as active; the % refers to the signal ratio). The method in brief: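 Read-out is beta-lactamase FRET fluorescence after 2 h at room temperature with LiveBLAzer B/G substrate. p53 response element-bla cells were treated 16 h at 37 C with compounds in DMSO, added 5 h after seeding.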
A short description of assay [12]: cAMP Responsive Elements (CRE) small molecule agonists, cell-based qHTS assay (AID 1963590). The method in brief:
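Agonist mode: compound added to CRE-bla HEK 293T cells (2,000/well, 18 h after plating) for 3 h at 37 C/5% CO2. Reporter activity detected via FRET beta-lactamase substrate, 2 h room-temperature loading.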

The nature of assay [13]: cAMP Responsive Elements (CRE) small molecule antagonists, cell-based qHTS assay (AID 1963591; active means well fitted inhibition curve with a large enough effect in the signal ratio in the repeat runs, not every such curve was filed as active; the % refers to the signal ratio). In a few lines:
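Antagonist mode: compounds are added alongside the adenylyl cyclase activator NKH477 (0.25 uM final) to CRE-bla HEK293T cells for 3 h. LiveBLAzer FRET substrate, 2 h at room temperature, reports bla expression.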

The target of assay [14] is Beta-2 adrenergic receptor (Homo sapiens) (UniProt P07550). As to the kind of experiment: Adrenergic beta2 receptor (ADRB2) small molecule antagonists, cell-based qHTS assay (AID 1963592). Further: series mostly up to about 92 µM; nearly all actives have a fitted effect of over 50% in size. In a few lines:
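Assay format: CHO-ADRB2 cells, 18-20hr seeding at 37C/5% CO2, then compound plus 1nM isoproterenol agonist mix for 0.5hr RT. Homogeneous time-resolved fluorescence cAMP detection after 1hr, expressed as 665/615 nm ratio.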

For assay [15] the target is unchanged. As to the kind of experiment: Adrenergic beta2 receptor (ADRB2) small molecule agonists, cell-based qHTS assay (AID 1963593).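 Further: CHO cells stably overexpressing human ADRB2.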 The method in brief: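 CHO cells stably over-expressing ADRB2 were plated overnight at 37C, then dosed with compounds plus a stimulation mix containing 100uM IBMX and 25uM Ro-20-1724 for 0.5hr at room temperature. cAMP was measured by HTRF competition, 1hr.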

The target in assay [16] is D(2) dopamine receptor (Homo sapiens) (UniProt P14416). As to the kind of experiment: Dopamine D2 receptor (DRD2) small molecule agonists, cell-based qHTS assay (AID 1963594). Further: nearly all actives have a fitted effect of over 35% in size. In a few lines: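 cAMP accumulation in DRD2-HEK293 cells measured by HTRF after 1 h detection; compounds added 10 min before NKH477 (200nM […]) forskolin-analogue stimulation, 30 min at room temperature, with Ro20-1724 present at 0.1 mM final.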

The target is the same in assay [17]. As to the kind of experiment: Dopamine D2 receptor (DRD2) small molecule antagonists, cell-based qHTS assay (AID 1963595; active means well fitted inhibition curve with a large enough effect in the signal ratio in the repeat runs, with a control signal flat; the % refers to the signal ratio). In a few lines: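 Human DRD2 antagonist qHTS measuring cAMP by HTRF. The cells are exposed to compound for 10 min, then to NKH477 (200 nM) and quinpirole (12 nM) for 30 min at RT, with Ro20-1724 (0.1 mM) present throughout.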
Assay [18] addresses Muscarinic acetylcholine receptor M1 (Homo sapiens) (UniProt P11229). As to the kind of experiment: Cholinergic receptor muscarinic 1 (CHRM1) small molecule antagonists, cell-based qHTS assay (AID 1963588). Further: nearly all actives have a fitted effect of over 40% in size. The method in brief: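 Compounds were tested at 15 concentrations in three independent runs. Dye-loaded CHRM1-CHO cells were exposed 5 min at room temperature before stimulation by acetylcholine added at 50nM. Intracellular calcium was read kinetically on FDSS for 3 min.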

The target of assay [19] is 5-hydroxytryptamine receptor 2A (Homo sapiens) (UniProt P28223). As to the kind of experiment: 5-hydroxytryptamine receptor 2A (HTR2A) small molecule agonists, cell-based qHTS assay (AID 1963587). Further: nearly all actives have a fitted effect of over 30% in size. The method in brief: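 Kinetic calcium-flux fluorescence (2 min, 1 sec intervals) after compound addition in agonist mode. HTR2A-CHO cells were cultured 18 h, then dye-loaded 1 h at 37 C.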

Several values for one entry are separate records, joined by “and”; a condition that tells them apart may be missing. Identical values can stand only once. Inconclusive results are not listed. The source holds several records for some structures; these can differ, active in one and inactive in another. Activity calls are given as the source filed them. Unless noted, the call rests on the fitted dose curve.
On the % scale 0 is the no-effect control and ±100 the full control effect.

Chain of KiSS-1 receptor (Homo sapiens) (Q969F8 whole entry, looked up): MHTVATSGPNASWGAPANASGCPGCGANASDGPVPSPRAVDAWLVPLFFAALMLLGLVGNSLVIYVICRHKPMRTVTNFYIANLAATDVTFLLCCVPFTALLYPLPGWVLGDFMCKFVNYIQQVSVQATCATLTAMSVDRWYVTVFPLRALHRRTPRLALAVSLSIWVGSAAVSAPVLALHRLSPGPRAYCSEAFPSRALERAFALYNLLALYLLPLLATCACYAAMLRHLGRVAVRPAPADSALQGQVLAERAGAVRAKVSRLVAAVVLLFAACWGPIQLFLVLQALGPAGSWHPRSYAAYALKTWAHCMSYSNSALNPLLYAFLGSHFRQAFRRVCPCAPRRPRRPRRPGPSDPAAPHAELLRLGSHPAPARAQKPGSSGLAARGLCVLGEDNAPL
Chain of Muscarinic acetylcholine receptor M1 (Homo sapiens) (P11229 whole entry, looked up): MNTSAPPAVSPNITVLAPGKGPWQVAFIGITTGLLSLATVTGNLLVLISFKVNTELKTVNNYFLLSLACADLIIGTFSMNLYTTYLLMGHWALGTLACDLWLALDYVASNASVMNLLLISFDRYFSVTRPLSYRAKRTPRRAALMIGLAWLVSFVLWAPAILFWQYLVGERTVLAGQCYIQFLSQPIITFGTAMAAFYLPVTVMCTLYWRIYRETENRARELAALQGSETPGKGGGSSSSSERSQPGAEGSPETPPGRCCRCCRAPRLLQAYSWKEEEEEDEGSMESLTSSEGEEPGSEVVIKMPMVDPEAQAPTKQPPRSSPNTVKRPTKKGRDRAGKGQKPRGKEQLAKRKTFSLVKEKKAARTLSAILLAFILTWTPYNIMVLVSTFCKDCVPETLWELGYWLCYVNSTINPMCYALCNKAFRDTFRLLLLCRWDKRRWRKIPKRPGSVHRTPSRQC
Chain of Gonadotropin-releasing hormone receptor (Homo sapiens) (P30968 whole entry, looked up): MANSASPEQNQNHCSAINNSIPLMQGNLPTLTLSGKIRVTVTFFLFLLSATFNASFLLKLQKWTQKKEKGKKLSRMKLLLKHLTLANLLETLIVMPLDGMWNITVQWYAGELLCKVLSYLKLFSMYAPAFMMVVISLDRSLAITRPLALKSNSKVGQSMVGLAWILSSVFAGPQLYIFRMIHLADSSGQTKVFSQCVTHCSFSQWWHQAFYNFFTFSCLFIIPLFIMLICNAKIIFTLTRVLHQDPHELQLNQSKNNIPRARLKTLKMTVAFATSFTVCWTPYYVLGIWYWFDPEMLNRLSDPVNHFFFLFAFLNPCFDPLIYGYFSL
Chain of 5-hydroxytryptamine receptor 2A (Homo sapiens) (P28223 whole entry, looked up): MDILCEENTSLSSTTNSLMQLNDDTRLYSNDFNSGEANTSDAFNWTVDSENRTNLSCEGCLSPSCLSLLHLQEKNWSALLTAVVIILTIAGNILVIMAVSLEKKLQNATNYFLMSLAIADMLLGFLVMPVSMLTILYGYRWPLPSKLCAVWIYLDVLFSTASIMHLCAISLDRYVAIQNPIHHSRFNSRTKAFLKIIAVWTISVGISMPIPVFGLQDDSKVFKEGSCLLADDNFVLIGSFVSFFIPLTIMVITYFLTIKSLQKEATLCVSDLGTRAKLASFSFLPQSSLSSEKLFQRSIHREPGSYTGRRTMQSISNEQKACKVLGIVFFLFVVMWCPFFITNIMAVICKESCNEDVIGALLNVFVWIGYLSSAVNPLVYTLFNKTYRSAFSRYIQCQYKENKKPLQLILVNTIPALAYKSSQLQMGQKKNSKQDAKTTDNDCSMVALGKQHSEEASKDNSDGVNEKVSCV
Chain of D(2) dopamine receptor (Homo sapiens) (P14416 whole entry, looked up): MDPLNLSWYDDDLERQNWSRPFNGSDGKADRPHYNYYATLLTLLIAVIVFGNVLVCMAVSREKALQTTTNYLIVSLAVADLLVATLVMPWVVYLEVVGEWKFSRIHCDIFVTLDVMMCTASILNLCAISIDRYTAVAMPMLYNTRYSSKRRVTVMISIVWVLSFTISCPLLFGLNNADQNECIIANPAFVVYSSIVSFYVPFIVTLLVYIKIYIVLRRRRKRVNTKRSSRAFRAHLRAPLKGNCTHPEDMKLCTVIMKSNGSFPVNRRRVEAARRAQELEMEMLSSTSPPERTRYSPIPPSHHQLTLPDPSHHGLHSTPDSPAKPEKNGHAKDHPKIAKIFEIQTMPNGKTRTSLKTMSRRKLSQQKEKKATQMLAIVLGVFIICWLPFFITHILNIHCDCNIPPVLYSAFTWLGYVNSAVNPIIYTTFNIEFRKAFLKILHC
Chain of Beta-2 adrenergic receptor (Homo sapiens) (P07550 whole entry, looked up): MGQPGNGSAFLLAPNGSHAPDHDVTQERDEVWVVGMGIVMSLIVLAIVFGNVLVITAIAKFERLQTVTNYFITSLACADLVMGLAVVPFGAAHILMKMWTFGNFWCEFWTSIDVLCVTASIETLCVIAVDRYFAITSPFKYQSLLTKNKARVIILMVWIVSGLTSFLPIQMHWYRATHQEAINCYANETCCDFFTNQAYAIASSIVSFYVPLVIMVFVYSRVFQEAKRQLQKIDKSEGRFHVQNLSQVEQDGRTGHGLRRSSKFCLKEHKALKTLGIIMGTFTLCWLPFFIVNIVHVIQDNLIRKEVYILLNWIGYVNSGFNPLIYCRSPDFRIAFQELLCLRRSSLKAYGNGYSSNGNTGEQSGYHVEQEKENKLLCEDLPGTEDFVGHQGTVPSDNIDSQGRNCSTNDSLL

Consider `CC(O)CO` (stereo unspecified), for which the Potency result in assay [1], in [2], in assay [3], in [4], in assay [5] and in assay [6] was “inactive” in each case. For the same compound, the Potency entry in [7], in assay [8], in assay [9], in assay [10], in [11] and in assay [12] was “inactive” each time. In addition, the Potency entry in assay [13], in assay [14], in [15], in assay [16] and in assay [17] was “inactive” in each case.

With `CCCCCCc1ccc(O)cc1O`, in [1], the Potency was 48.7 µM (active) and inactive. The Potency entry in [2], in assay [3], in assay [4], in assay [5], in assay [6] and in [7] was “inactive” each time. The Potency entry in assay [8], in assay [9], in assay [10], in assay [11], in [18] and in [12] was “inactive” in each case. The Potency result in [13], in [14], in assay [15], in assay [16] and in [17] was “inactive” in each case.

`CC(=O)Oc1ccccc1C(=O)O`: the Potency entry in assay [1], in [2], in [3], in assay [4], in [5] and in [6] was “inactive” each time. In addition, the Potency result in assay [7], in [8], in [9], in assay [10], in assay [11] and in assay [12] was “inactive” in each case. In addition, the Potency entry in assay [13], in assay [14], in assay [15], in [16] and in assay [17] was “inactive” in each case.

With `CC(C)CC(=O)CC(C)CC(C)C` (stereo unspecified), the Potency entry in [1], in assay [2], in assay [3], in [4], in assay [5] and in assay [6] was “inactive” throughout. For the same compound, the Potency result in assay [7], in assay [8], in assay [9], in assay [10], in assay [11] and in [19] was “inactive” each time. The Potency result in assay [18], in [12], in assay [13], in [14] and in assay [16] was “inactive” each time.

In the case of `OCc1cccc(Oc2ccccc2)c1`, the Potency result in assay [1], in assay [2], in assay [3], in assay [4], in [5] and in assay [6] was “inactive” throughout. In addition, the Potency entry in assay [7], in assay [8], in assay [9], in assay [10], in [11] and in [18] was “inactive” each time. Further, the Potency result in [12], in assay [13], in assay [14], in assay [15], in assay [16] and in [17] was “inactive” in each case.

With `NC(=NCCCCCCN=C(N)/N=C(\N)Nc1ccc(Cl)cc1)/N=C(\N)Nc1ccc(Cl)cc1`, the Potency is 24.2 µM (active) [middle of 5 runs] in assay [1]; 40.4 µM (active) and 28.7 µM (active) and inactive in assay [8]; 32.1 µM (active) and 41.5 µM (active) and inactive in assay [9]; 45.3 µM (active) and inactive in assay [10]. Besides, the Potency result in [2], in assay [3], in assay [4], in assay [5], in assay [6] and in [7] was “inactive” in each case. Moreover, the Potency entry in assay [11], in [19], in assay [12], in assay [13] and in assay [16] was “inactive” in each case.

Regarding `Cc1cc(=O)n(-c2ccccc2)n1C`, the Potency entry in assay [1], in [2], in assay [3], in assay [4], in assay [5] and in assay [6] was “inactive” each time. Besides, the Potency result in assay [7], in assay [8], in [9], in assay [10], in assay [11] and in assay [12] was “inactive” in each case. Further, the Potency entry in assay [13], in assay [14], in assay [15], in [16] and in assay [17] was “inactive” in each case.

For the compound `COC(=O)c1ccccc1O`, the Potency result in assay [1], in [3], in assay [4], in assay [5], in assay [6] and in assay [7] was “inactive” in each case. Also, the Potency result in assay [8], in assay [9], in [10], in assay [11], in assay [12] and in assay [13] was “inactive” each time. Besides, the Potency entry in assay [14], in assay [15], in assay [16] and in [17] was “inactive” each time. Also, the Potency in [2] was 68.7 µM (active) and inactive.

(Values after PubChem BioAssay (Tox21).)
